This is an account of results in PubChem BioAssay (NCATS).

Test [1] is described as follows: AP1 Signaling Pathway (AID 357; active = well fitted curve in either direction with a large enough effect, not every such curve was filed as active;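 also: ME-180 reporter cells stimulated with EGF at its EC50 level; % is scaled to controls: 0 for no effect and ±100 for the full control effect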). An outline of the steps: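 Titration-series screen for positive or negative modulators of EC50 EGF-induced signaling in ME-180 cells carrying an AP-1-driven beta-lactamase reporter. After 5 hours at 37 degrees Celsius, CCF4 460nm/530nm emission ratio gave %Activity; AC50 values derived.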
For test [2], the target named is Cytochrome P450 1A2 (Homo sapiens) (UniProt P05177). Nature of the test: p450-cyp1a2 (AID 410; calls by dose curve; also: potency is read from the fitted curve at half-maximal effect;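 as to activity change, negative = inhibition: -100% = full effect of reference inhibitor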). In outline:
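Human CYP1A2 (20nM) demethylated Luciferin-ME at its Km (100uM) in 100mM KPO4. After 10 min compound preincubation, NADPH regeneration ran the reaction 60 min at room temperature. Luciferin was read by luminescence, normalized to 57 uM furafylline.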

Test [3] in a line: NFAT Signaling Pathway (AID 444; active = well fitted curve in either direction with a large enough effect, not every such curve was filed as active;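 also: carbachol stimulus at about its EC50 of 1 µM final; % is scaled to controls: 0 for no effect and ±100 for the full control effect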). To be noted: Jurkat NFAT-bla M1, carbachol, beta-lactamase ratio, 5 h; at 17.2 µM (top of the series) unless noted. An outline of the steps:
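Jurkat cells with NFAT-driven β-lactamase reporter and co-expressed M1 receptor, stimulated with carbachol (final 1 uM, ~EC50), compound titration, 5 h at 37 °C. CCF4 loaded 1 h at RT; 460/530 nm ratio gave %activity and AC50.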

A short description of test [4]: Stat Signaling Pathway (AID 446; active = well fitted curve in either direction with a large enough effect, not every such curve was filed as active;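 also: ME-180 cervical cancer cells given 40 pM IL-6 alongside compound; SIE-controlled beta-lactamase reporter measured as 460/530 nm FRET emission ratio; % is scaled to controls: 0 for no effect and ±100 for the full control effect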). In outline:
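ME-180 SIE-bla cells; overnight plating; cpd + IL-6 40 pM, 5 h, 37 C; LiveBLAzer 2.5 h RT; 460/530 nm emission ratio. Normalized to 300 pM IL-6 and 125 nM JAK inhibitor controls.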

The target of test [5] is Mitogen-activated protein kinase 10 (Mus musculus) (UniProt Q61831). Nature of the test: JNK3 AlphaScreen Assay (AID 530; active = well fitted curve in either direction with a large enough effect, not every such curve was filed as active;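 also: kinase came from lysate of stimulated human HepG2 cells; signal reports phosphorylation of biotinylated GST-cJun 1-79 at Ser73 with 10 µM ATP; % is scaled to controls: 0 for no effect and ±100 for the full control effect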). An outline of the steps:
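qHTS format: compounds tested as titrations against IL-1beta/TNF-alpha-activated HepG2 lysate JNK3 with biotin-GST-cJun substrate and 10 uM ATP at room temperature. Loss of anti-phospho-cJun AlphaScreen signal indicates inhibition.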
For orientation: Bead proximity is the source of the signal in Alpha formats.

Test [6] addresses 3',5'-cyclic-AMP phosphodiesterase 4B (Homo sapiens) (UniProt Q07343). Nature of the test: qHTS Assay for Inhibitors of PDE-IV (AID 607; active = well fitted activation curve with a large enough effect in the main read-out, with a control signal flat, not every such curve was filed as active; also: % of control where 0% means no effect). In outline:
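ACTOne HEK293 cells carry a modified cAMP-gated CNG channel and express endogenous PDE4; plated 1000 cells/well, compounds up to 22.9 uM final. Membrane-potential dye fluorescence (ex 535/em 590) was read; parental cells received 10 uM forskolin + 100 uM RO 20-1724.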
(In general: Quantitative high-throughput screening tests each substance at several concentrations.)

Test [7] in a line: qHTS Assay for Lipid Storage Modulators (AID 1519; calls by dose curve). To be noted: Drosophila S3 cells, BODIPY lipid droplet/cell ratio, laser cytometry, cells loaded with oleic acid. In outline: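 Cells seeded at 5,000 per well were treated with compounds over a concentration series and loaded with oleic acid (400 uM, as added). Lipid droplet fluorescence (488 nm excitation, 500-530 nm channel) was read by laser-scanning cytometry and normalized to 20 uM Triacsin C.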

Test [8] addresses Ubiquitin carboxyl-terminal hydrolase 1 (Homo sapiens) (UniProt O94782). Nature of the test: Inhibitors of USP1/UAF1: Pilot qHTS (AID 504865).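 Also: rhodamine fluorescence freed from ubiquitin-rhodamine substrate followed over time; top concentration of the series differs between compounds; % is scaled to controls: 0 for no effect and ±100 for the full control effect; nearly all actives have a fitted effect of over 35% in size.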 An outline of the steps: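 Enzyme-free wells gave the negative control, while test wells held 1nM USP1/UAF1 preincubated with compound for 15 min at room temperature. Ub-Rho at 150nM final started the reaction, and fluorescence at 480/540 nm was recorded kinetically.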

Test [9] addresses Luciferin 4-monooxygenase (Photinus pyralis) (UniProt P08659). Nature of the test: Biochemical firefly luciferase enzyme assay for NPC (AID 624030).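 Also: purified P. pyralis luciferase at 10 nM with luciferin and ATP substrate; 0% = DMSO and -100% = full luciferase inhibition by PTC124 control; nearly all actives have a fitted effect of over 70% in size.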 An outline of the steps: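 Purified P. pyralis luciferase at 10 nM in 50 mM Tris Acetate (final), luminescence read within 5 minutes of enzyme addition to compounds. Activity normalised to PTC124 versus DMSO; concentration-response curves classed by r2, magnitude and activity.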

Test [10] in a line: S16 Schwann cell viability assay (CellTiter-Glo assay) (AID 624031).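 Also: cellular ATP luminescence as a viability measure; plate controls were DMSO-treated cells for no effect and cell-free wells for full effect; nearly all actives have a fitted effect of over 70% in size.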 An outline of the steps:
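Native S16 rat Schwann cells, 500-750 cells/well in DMEM with 10% FBS, dosed with compound after overnight culture and incubated 24h at 37 degree Celsius/5% CO2. Viability by CellTiter-Glo luminescence; % activity normalized to no-cell wells and DMSO-treated cells.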

Test [11] is described as follows: qHTS profiling for inhibitors of Plasmodium falciparum proliferation (AID 504749).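 Also: 0% = DMSO vehicle and full inhibition = artemisinin control; nearly all actives have a fitted effect of over 60% in size.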 The following applies: P. falciparum in erythrocytes, SYBR Green DNA, 72 h, at 12.8 µM (top of the series). An outline of the steps: (§1)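 Readout was DNA-dye fluorescence from lysed cultures, ex 485/em 535 nm. Parasitized red cells had grown 72 h with compound; data scaled between 0.29 uM artemisinin and DMSO wells and corrected using vehicle-only plates.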

Test [12] has as its system C2A. The description is as above. The following applies: P. falciparum in erythrocytes, SYBR Green DNA, 72 h; series mostly up to 12.8 µM. In outline: as §1
Test [13] relates to CP191. Described as above. To be noted: P. falciparum in erythrocytes, SYBR Green DNA, 72 h; series mostly up to 12.8 µM. In outline:
as §1

In test [14] the test system is CP256. The description is as above. To be noted: P. falciparum in erythrocytes, SYBR Green DNA, 72 h; series mostly up to 12.8 µM. An outline of the steps:
as §1

Test [15] relates to CP262. The description is as above. The following applies: P. falciparum in erythrocytes, SYBR Green DNA, 72 h; series mostly up to 12.8 µM. An outline of the steps:
as §1

The subject of test [16] is CP268. The description is as above. To be noted: P. falciparum in erythrocytes, SYBR Green DNA, 72 h; series mostly up to 12.8 µM. In outline: as §1
Test [17] concerns JCK. Described as above. To be noted: P. falciparum in erythrocytes, SYBR Green DNA, 72 h; series mostly up to 12.8 µM. In outline:
as §1

In test [18] the test system is SC27B. The test is described as above. The following applies: P. falciparum in erythrocytes, SYBR Green DNA, 72 h; series mostly up to 12.8 µM. An outline of the steps: as §1
Test [19] has as its target Glucocorticoid receptor (Homo sapiens) (UniProt P04150). Nature of the test: GR-GFP Redistribution (AID 450;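 active = compounds whose dose series gives a full or clear partial fitted curve of increased nuclear translocation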; also: potency is read from the fitted curve at half-maximal effect). To be noted: U2OS GR-GFP nuclear translocation, laser cytometry, 2 h.
For test [20] the target is unchanged. Nature of the test: GR-EFC Redistribution (AID 451; calls by dose curve; also: potency is read from the fitted curve at half-maximal effect). The following applies: CHO-K1 GR-EFC translocation, beta-gal luminescence, 2 h. In outline: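 CHO-K1 cells expressing nuclear EA and GR-ED fragments of b-gal; compounds titrated up to 46 uM final, 2 h at 37 C. GR nuclear translocation read as complemented b-gal luminescence after 1 h RT detection.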
Setting [21] is: measured here: cell count channel max response.
The mark [22] stands for this setting: measured here: lipid channel max response.

Molecules are shown by their SMILES. Inconclusive results are not listed. Activity calls are given as the source filed them. Unless noted, calls follow the shape of the dose curve; as a rule, active = well fitted curve in the direction sought with a large enough effect; inconclusive = small, poorly fitted or top-dose-only effect, or another doubt; inactive = no such curve, though single readings can be large; an effect the other way counts as inactive or inconclusive.

Sequence of 3',5'-cyclic-AMP phosphodiesterase 4B (Homo sapiens) (Q07343 whole entry, looked up): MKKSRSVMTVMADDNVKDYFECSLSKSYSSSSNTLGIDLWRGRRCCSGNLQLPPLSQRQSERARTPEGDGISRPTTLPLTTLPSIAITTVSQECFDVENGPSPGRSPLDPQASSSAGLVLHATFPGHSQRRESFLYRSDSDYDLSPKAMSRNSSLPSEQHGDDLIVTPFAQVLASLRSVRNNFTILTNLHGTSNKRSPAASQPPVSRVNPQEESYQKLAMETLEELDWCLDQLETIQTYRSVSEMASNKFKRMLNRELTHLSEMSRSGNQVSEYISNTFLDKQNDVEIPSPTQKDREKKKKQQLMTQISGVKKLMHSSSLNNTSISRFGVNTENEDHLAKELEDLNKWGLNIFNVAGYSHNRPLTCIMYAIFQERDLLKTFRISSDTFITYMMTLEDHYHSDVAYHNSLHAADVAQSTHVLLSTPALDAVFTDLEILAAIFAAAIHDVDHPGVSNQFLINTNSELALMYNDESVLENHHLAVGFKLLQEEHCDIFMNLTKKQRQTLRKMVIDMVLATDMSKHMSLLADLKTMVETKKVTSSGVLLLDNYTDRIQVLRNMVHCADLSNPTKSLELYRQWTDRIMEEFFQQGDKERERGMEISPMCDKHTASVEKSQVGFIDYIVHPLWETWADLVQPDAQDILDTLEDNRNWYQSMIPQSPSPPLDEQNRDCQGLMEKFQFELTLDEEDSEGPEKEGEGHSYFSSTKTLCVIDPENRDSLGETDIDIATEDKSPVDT
Sequence of Cytochrome P450 1A2 (Homo sapiens) (P05177 whole entry, looked up): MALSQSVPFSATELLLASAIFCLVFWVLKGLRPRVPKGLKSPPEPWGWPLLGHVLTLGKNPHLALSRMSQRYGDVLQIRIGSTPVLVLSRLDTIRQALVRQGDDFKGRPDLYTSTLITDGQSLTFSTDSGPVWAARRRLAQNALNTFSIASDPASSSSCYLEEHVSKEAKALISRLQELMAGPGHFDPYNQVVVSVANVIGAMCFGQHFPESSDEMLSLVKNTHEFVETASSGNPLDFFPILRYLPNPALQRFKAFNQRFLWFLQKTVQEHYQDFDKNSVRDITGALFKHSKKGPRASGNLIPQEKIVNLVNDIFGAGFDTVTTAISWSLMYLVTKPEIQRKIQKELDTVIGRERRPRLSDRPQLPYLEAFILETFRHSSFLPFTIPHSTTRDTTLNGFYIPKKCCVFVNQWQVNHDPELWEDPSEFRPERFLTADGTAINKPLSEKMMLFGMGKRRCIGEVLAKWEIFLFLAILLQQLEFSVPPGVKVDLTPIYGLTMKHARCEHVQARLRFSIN
Sequence of Luciferin 4-monooxygenase (Photinus pyralis) (P08659 whole entry, looked up): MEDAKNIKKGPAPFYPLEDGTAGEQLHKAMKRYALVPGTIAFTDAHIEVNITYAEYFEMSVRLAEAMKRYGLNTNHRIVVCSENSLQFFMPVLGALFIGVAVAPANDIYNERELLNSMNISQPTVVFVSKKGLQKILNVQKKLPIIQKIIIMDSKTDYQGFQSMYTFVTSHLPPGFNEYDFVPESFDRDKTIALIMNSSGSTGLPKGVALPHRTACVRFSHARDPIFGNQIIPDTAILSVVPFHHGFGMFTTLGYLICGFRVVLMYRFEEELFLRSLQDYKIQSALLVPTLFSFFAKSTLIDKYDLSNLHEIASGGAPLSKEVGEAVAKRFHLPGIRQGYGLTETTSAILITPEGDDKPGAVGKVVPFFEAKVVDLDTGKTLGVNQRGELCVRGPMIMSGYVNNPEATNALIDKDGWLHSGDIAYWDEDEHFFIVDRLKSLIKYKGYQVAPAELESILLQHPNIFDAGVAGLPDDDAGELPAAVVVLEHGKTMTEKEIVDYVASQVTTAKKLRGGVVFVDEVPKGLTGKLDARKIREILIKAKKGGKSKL
Sequence of Glucocorticoid receptor (Homo sapiens) (P04150 whole entry, looked up, the tested form may be a part): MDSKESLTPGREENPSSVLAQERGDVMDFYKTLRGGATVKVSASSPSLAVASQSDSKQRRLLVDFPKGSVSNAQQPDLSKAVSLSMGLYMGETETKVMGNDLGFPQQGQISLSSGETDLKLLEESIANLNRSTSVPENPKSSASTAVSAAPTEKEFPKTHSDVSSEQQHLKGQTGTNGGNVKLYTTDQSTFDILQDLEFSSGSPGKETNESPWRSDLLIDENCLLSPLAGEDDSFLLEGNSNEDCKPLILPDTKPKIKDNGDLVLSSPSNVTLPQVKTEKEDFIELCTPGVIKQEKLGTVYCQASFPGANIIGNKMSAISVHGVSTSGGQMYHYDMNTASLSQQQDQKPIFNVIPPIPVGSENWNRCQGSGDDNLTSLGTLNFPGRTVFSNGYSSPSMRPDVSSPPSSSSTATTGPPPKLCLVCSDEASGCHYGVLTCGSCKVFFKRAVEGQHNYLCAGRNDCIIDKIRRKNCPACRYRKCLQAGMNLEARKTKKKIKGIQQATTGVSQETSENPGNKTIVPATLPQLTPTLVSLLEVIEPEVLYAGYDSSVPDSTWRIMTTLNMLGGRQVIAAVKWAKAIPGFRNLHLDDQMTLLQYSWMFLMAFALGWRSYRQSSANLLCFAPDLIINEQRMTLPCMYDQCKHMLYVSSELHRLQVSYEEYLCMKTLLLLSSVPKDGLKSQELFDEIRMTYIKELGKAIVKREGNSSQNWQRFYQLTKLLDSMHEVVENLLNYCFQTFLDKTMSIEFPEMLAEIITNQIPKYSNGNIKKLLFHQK
Sequence of Ubiquitin carboxyl-terminal hydrolase 1 (Homo sapiens) (O94782 whole entry, looked up): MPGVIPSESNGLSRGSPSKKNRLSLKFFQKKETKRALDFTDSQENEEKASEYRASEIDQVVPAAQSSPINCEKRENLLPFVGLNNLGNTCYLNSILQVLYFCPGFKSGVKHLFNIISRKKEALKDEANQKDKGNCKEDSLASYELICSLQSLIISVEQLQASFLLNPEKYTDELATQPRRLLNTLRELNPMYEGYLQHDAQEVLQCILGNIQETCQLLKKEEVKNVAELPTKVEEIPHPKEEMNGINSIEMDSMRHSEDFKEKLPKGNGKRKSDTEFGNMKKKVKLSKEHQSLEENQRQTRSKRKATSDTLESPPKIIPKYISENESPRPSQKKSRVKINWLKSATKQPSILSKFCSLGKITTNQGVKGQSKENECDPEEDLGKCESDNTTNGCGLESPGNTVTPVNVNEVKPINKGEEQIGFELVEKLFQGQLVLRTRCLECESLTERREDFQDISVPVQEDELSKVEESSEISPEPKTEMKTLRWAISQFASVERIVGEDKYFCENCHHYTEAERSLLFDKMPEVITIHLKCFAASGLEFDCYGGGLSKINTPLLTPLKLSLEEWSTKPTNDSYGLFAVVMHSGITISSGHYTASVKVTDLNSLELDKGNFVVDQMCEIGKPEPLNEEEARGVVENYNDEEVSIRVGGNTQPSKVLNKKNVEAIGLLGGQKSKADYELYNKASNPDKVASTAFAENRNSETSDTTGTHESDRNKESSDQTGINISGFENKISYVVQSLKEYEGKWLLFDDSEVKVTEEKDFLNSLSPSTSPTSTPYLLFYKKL

For `CC(=O)OCC(=O)[C@@]1(O)[C@H](C)C[C@@H]2[C@H]3CCC4=CC(=O)C=C[C@]4(C)[C@]3(F)[C@@H](O)C[C@@]21C`, the call in test [1], in test [4], in test [6] and in [10] was inactive. The Potency entry in [2], in test [5], in test [8], in test [9], in test [12] and in [13] was “inactive” throughout. In addition, the Potency entry in [14], in test [15], in [16], in test [17] and in test [18] was “inactive” each time. In addition, the values for the activity change, negative = inhibition in test [3] and in test [7] (at 25.7 µM (top of the series)) were -0.305% (inactive) and -3.21% (inactive), respectively. Further, the max response in test [7] (setting [21]) is -15.2%; in [7] (setting [22]), -18.5%. In addition, the activity, negative = inhibition in test [11] (parasite line A) is 0.4% (inactive); in test [11] (parasite line B), -1.7% (inactive).

In the case of `Cc1noc(C)c1-c1nc(Nc2ccncc2)c2ccccc2n1`, the result in test [1] was inactive. For the same compound, the Potency in [2] was 0.1 µM (active); in test [19], > 46 µM (inactive); in test [20] it was > 46 µM (inactive). The activity change, negative = inhibition in [3] is -11.9% [at 7.69 µM] (inactive); in [7] (at 57.5 µM (top of the series)) it was -8.29% (inactive). Besides, the Potency result in test [5] is “inactive”. For the same compound, the figures for the max response in test [7] (setting [21]) and in test [7] (setting [22]) were -5.56% and -10.6%, respectively.

`CC[C@@H]1OC(=O)[C@H](C)[C@H](O[C@@H]2C[C@](C)(OC)[C@H](O)[C@H](C)O2)[C@H](C)[C@H](O[C@@H]2O[C@@H](C)C[C@@H](N(C)C)[C@@H]2O)[C@](C)(O)C[C@H](C)C(=O)[C@H](C)[C@H](O)[C@]1(C)O`: the compound was called inactive in [1], in [4] and in test [6]. Moreover, the Potency entry in [2] and in [5] was “inactive” in each case. For the same compound, the activity change, negative = inhibition in test [3] was 0.792% (inactive); in [7] (at 25.7 µM (top of the series)), -1.3% (inactive). Further, the max response in [7] (setting [21]) amounted to 9.04%; in test [7] (setting [22]), 8.95%.

With `CCC(=O)O[C@@]1(C(=O)SCF)[C@@H](C)C[C@H]2[C@@H]3C[C@@H](F)C4=CC(=O)C=C[C@@]4(C)[C@]3(F)[C@@H](O)C[C@]21C`, the result in [1], in [4], in [6] and in test [10] was inactive. The Potency entry in [2], in [5], in test [9], in [12], in test [14] and in [15] was “inactive” in each case. Also, the Potency entry in [16], in test [17] and in test [18] was “inactive” in each case. In addition, the figures for the activity change, negative = inhibition in test [3] and in test [7] (at 25.7 µM (top of the series)) were -22.7% (inactive) and 1.23% (inactive), respectively. Further, the max response in [7] (setting [21]) was -7.35%; in test [7] (setting [22]), -5.95%.

For the compound `Cc1ccc(S(=O)(=O)NC(=O)NN2C[C@H]3CCC[C@@H]3C2)cc1`, the outcome in test [1], in test [6] and in test [10] was inactive. The Potency result in test [2], in [5], in test [9], in test [12], in [13] and in test [14] was “inactive” throughout. For the same compound, the Potency entry in test [15], in [16], in [17] and in [18] was “inactive” throughout. Further, the activity change, negative = inhibition in test [3] was -2% (inactive); in [7] (at 25.7 µM (top of the series)), 2.69% (inactive). Further, the max response in test [7] (setting [21]) was found to be 5.52%; in [7] (setting [22]) it was 8.97%. Also, the activity, negative = inhibition was -0.0473% (inactive) in test [11] (parasite line A) and 12.1% (inactive) in test [11] (parasite line B).

In the case of `O=C(/C=C\C=C/c1ccc2c(c1)OCO2)N1CCCCC1`, the outcome in test [1] and in [4] was inactive. In addition, the Potency in test [2] was 3.16 µM (active). The activity change, negative = inhibition in test [3] was -3.46% (inactive); in test [7] (at 25.7 µM (top of the series)), 2% (inactive). Moreover, in test [5], the Potency result is “inactive”. For the same compound, the figures for the max response in [7] (setting [21]) and in [7] (setting [22]) were -1.9% and 1.28%, respectively.

Consider `CCC(=O)OCC(=O)[C@@]1(OC(=O)CC)[C@H](C)C[C@@H]2[C@H]3CCC4=CC(=O)C=C[C@]4(C)[C@]3(Cl)[C@@H](O)C[C@@]21C`, for which the result in test [1] and in [6] was inactive. The Potency entry in test [2] and in test [5] was “inactive” throughout. Also, the activity change, negative = inhibition was -10.9% (inactive) in test [3] and -9.54% (inactive) in test [7] (at 25.7 µM (top of the series)). In addition, the max response was -5.37% in test [7] (setting [21]) and -14.6% in test [7] (setting [22]).
